Biological target: T1, Arginase-2, mitochondrial (Homo sapiens) (UniProt P78540)
T1 sequence (whole entry): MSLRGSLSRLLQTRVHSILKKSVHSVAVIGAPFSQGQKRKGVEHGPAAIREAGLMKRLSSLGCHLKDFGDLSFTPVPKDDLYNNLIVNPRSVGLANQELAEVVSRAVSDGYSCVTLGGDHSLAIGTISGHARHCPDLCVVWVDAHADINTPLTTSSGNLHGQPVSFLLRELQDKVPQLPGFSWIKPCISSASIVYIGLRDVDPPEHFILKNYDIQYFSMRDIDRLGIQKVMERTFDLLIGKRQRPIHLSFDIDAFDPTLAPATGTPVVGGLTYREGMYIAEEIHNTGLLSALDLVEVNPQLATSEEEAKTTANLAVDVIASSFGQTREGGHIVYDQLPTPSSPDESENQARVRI
Experiment: in vitro enzyme assay to detect the production of urea directly proportional to the activity of Arginase II
Format: functional
Parameters: scale not given: in the data most compounds retested in dose-response had high values
Conditions: 30 µM

Structure (SMILES)	Percent Effect
CCOCCNC(=O)c1cc(Br)c2c(c1)OCCO2	9.19%
CCC(C(=O)NCc1cccnc1)N(c1cccc(C)c1)S(C)(=O)=O (centres undefined)	-0.54%
CC(C)N(C)C(=O)c1coc(CN2CCN(c3ccccc3F)CC2)n1	7.03%
Cc1nsc(N2CCCN(C(=O)NCc3cc(C)on3)CC2)n1	8.11%
CC1=Nc2c(c(=O)[nH]n2C2CCCC2)C(c2ccc(O)cc2)S1 (centres undefined)	5.95%
CS(=O)(=O)NCCC(=O)N1CCCC1c1noc(C2CC2)n1 (centres undefined)	11.3%
NS(=O)(=O)CCNC(=O)c1cc(Br)c2c(c1)OCCO2	8.11%
CN(CC(=O)N1CCCC1c1noc(C2CC2)n1)S(C)(=O)=O (centres undefined)	3.78%
Cc1ccc(CNCc2nnc3n2CC(C(F)(F)F)CC3)o1 (centres undefined)	-7.03%
Cc1nn(CCO)c(C)c1CNC1CCOc2ccccc21 (centres undefined)	-9.19%
CCC(C(=O)NCc1ccncc1)N(c1ccccc1)S(C)(=O)=O (centres undefined)	5.95%
Cc1noc(C)c1CN1C[C@@H](N(C)Cc2ccco2)[C@H]2OCCC[C@H]21	7.03%
O=C(NCC1CC1)[C@@H]1CCO[C@@H]2CCN(CCc3ccccc3)C[C@H]21	1.62%
O=C(Cn1ccc2c(Cl)cccc21)N1CCCC1	8.11%
COCC(=O)N1CCC(c2cncc(-c3cccc(F)c3)n2)CC1	-5.95%
Cn1cc(CC2CCN(C(=O)NCc3csc(C4CC4)n3)C2)cn1 (centres undefined)	7.03%
COc1ccc2c(c1)OCC(CNC(=O)c1cnc(O)cn1)C2 (centres undefined)	10.3%
Cc1noc(CNC(=O)N2CCN(c3nc(C)c(C)s3)CC2)n1	5.95%
CN1CCC(c2cncc(-c3cccc(Cl)c3)n2)CC1	4.87%
CC(C)CN1CCC(NC(=O)c2ccc(Cl)cc2Cl)CC1	-7.03%

Structure (SMILES)	Percent Effect
O=C(NCc1ccncc1)N(Cc1ccc(F)cc1F)C1CC1	3.78%
Fc1ccc(CNCc2nnc3n2CC(C(F)(F)F)CC3)c(F)c1 (centres undefined)	8.11%
O=C([C@@H]1CCO[C@@H]2CCN(CCc3ccccc3)C[C@@H]21)N1CCCC1	11.3%
COc1ccc(-c2nc(CN3CC(n4cccn4)C3)no2)cc1	0.54%
OC(CN(Cc1ccccc1)Cc1ccccn1)c1cccs1 (centres undefined)	11.3%
CCn1c(NCc2ccccc2)nc2c(C)nn(C)c2c1=O	8.11%
CCOc1cccc(C(=O)N(CCC#N)Cc2ccccn2)c1	13.5%
O=C(NCc1ccccn1)[C@]12COC[C@H]1CN(Cc1ccccc1F)C2	4.87%
CCOCCCNC(=O)c1cc(Br)c2c(c1)OCCO2	0.54%
CCn1c(NCc2ccc(OC)cc2)nc2c(C)nn(C)c2c1=O	-4.87%
Cc1noc(C)c1C(=O)N1CCCC(c2nccn2Cc2cscn2)C1 (centres undefined)	5.95%
COCc1ccc(C(=O)N(CCC#N)Cc2ccccn2)cc1	0.54%
O=c1[nH]c2c(c(=O)n1C1CCCCC1)CCC2Nc1ccccn1 (centres undefined)	5.95%
Cc1cc(C)n(C2CN(Cc3noc(C4CC4)n3)C2)n1	8.11%
COc1ccccc1Oc1ncccc1CNC(=O)C(C)CN (centres undefined)	11.3%
CC1=Nc2c(c(=O)[nH]n2C2CCCC2)C(c2cccnc2)S1 (centres undefined)	7.03%
O=C(c1coc(CN2CCN(c3ccccc3F)CC2)n1)N1CC=CC1	5.95%
COc1ccc2c(c1)OCC(CNC(=O)c1ccc3[nH]nnc3c1)C2 (centres undefined)	8.11%
O=C(O)C(c1ccc(Cl)c(F)c1)N1CCN(Cc2ccccn2)CC1 (centres undefined)	5.95%

From ChEMBL document CHEMBL3988442, “University of Dundee, Small-Polar-MMV Screening Library” (2021)
